This is a sample that favours compounds with a hit; in the whole collection about 1.2% have one here.
VDR inhibitor: blocks the human vitamin D receptor | Potency, µM, most hits filed as inhibitors | VDR-SRC2-3 peptide fluorescence polarization, 2 h | 0.93% of 400,000 active | P11473
Target sequence (P11473 whole entry, looked up): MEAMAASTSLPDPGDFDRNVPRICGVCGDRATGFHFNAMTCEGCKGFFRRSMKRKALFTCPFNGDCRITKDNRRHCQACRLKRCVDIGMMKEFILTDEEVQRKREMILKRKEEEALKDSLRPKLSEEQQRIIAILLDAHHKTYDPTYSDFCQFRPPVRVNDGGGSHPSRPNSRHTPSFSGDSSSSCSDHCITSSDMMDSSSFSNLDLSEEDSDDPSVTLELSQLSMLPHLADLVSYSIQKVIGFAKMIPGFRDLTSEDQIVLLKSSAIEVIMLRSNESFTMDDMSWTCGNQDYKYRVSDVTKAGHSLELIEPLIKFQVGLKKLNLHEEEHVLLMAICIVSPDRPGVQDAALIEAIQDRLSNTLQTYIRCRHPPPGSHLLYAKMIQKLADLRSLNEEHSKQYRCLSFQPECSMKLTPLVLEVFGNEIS
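Reagent solutions, kept cold and dark, are dispensed first; compounds are then pinned in at 23 nl, plates briefly spun, and incubated 2 h at ambient temperature. Inhibition of VDR–SRC2-3 peptide binding is read by fluorescence polarization.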
EPAC2 ag: EPAC2 (human) agonism; Q8WZA2; 0.079% of 360,000 active; EPAC2 activation, biochemical qHTS; response scale: 100% = 6.5 mM cAMP response; Potency, µM (top dose mostly 154 µM), actives largely listed as activators; also: nearly all actives have a fitted effect of over 50% in size
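Guanine nucleotide exchange by EPAC2 is measured as reduced fluorescence of BODIPY-GDP once it is released from 250 nM Rap1B. Plates are read kinetically for 30 min at room temperature; results are scaled to 6.5 mM cAMP.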
EPAC1 ag: agonists of human EPAC1; AID 720707; Potency, µM (doses to about 154 µM), hits mostly activators; EPAC1 agonist qHTS, biochemical assay; response scale: 100% = response to 6.5 mM cAMP; 0.073% of 360,000 active; O95398; also: nearly all actives have a fitted effect of over 60% in size
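Nucleotide exchange by EPAC1 (100 nM) on Rap1B–BODIPY-GDP (250 nM) in the presence of 50 uM GDP is tracked fluorescently at 480/540 nm over 30 min. Signals are normalized to a 6.5 mM cAMP control.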
EPAC2 antag: EPAC2 (human) antagonism. 0.18% of 360,000 active. AID 720708. EPAC2 GEF exchange of Rap1B-BODIPY-GDP, fluorescence. Q8WZA2. Potency, µM (series often up to 114 µM), actives largely listed as inhibitors; also: nearly all actives have a fitted effect of over 45% in size
USP1-UAF1 inh: blocks the human USP1/UAF1 deubiquitinase complex; O94782; recombinant USP1/UAF1, Ub-Rhodamine cleavage fluorescence; Potency, µM (titrated, usually from 57.1 µM), usual class: inhibitors; 0.23% of 390,000 active; AID 743255; also: nearly all actives have a fitted effect of over 60% in size
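1 nM enzyme complex + cpd, 15 min RT; start with Ub-Rho 150nM final; kinetic fluorescence ex 480/em 540, 6 reads q60 s. Buffer 50mM HEPES pH 7.8, 0.5mM EDTA, 0.1 mg/ml BSA, 1mM TCEP, 0.01% Tween-20.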
EPAC1 antagonist: EPAC1 (human) antagonism. O95398. EPAC1 GEF assay, Rap1b-BODIPY-GDP exchange fluorescence. Potency, µM (top dose mostly 115 µM), hits mostly inhibitors. 0.14% of 360,000 active. AID 720709; also: nearly all actives have a fitted effect of over 50% in size
Hits are given with their value. Calls follow the shape of the dose curve; as a rule, active = well fitted curve in the direction sought with a large enough effect; inconclusive = small, poorly fitted or top-dose-only effect, or another doubt; inactive = no such curve, though single readings can be large; an effect the other way counts as inactive or inconclusive.

N#Cc1sc2nc(-c3ccccc3)cc(-c3ccco3)c2c1N was read as VDR inhibitor inconclusive, EPAC2 ag inactive, EPAC1 ag inactive, EPAC2 antag inactive, USP1-UAF1 inh 3.98µM and EPAC1 antagonist 35.5µM.
Screening C[N+]12CCCC[C@@H]1CCC(=C(c1cccs1)c1cccs1)C2 (stereo partly specified) returned VDR inhibitor inactive.
Screening Cc1[nH]c2ccccc2c1C1=CC(=O)C=CC1=O returned VDR inhibitor 28µM, EPAC2 ag inactive, EPAC1 ag inactive, EPAC2 antag inactive, USP1-UAF1 inh inactive and EPAC1 antagonist inactive.
`O=C1OC(c2cccs2)=N/C1=C/c1ccc(-c2cccc(C(=O)O)c2)o1` gave VDR inhibitor 79µM, EPAC2 ag inactive, EPAC1 ag inactive, EPAC2 antag inactive, USP1-UAF1 inh inactive and EPAC1 antagonist inactive.
`Cc1ccccc1N1C(=O)CC2(CCCC2)CC1=O` gave VDR inhibitor inactive, EPAC2 ag inactive, EPAC1 ag inactive, EPAC2 antag inactive, USP1-UAF1 inh inactive and EPAC1 antagonist inactive.
For Cc1ccc(NC(=O)c2ccc(-n3nncc3-c3ccccc3)cc2)cc1 the results were VDR inhibitor inactive.
Screening O=C(C1CC1)N1CCc2cc(Br)cc(S(=O)(=O)N3CCN(c4cccc(C(F)(F)F)c4)CC3)c21 returned VDR inhibitor inactive and USP1-UAF1 inh inactive.
`CCCC(=O)N(C1CC(C)C(C#N)(C#N)C1(C#N)C#N)N(C)C` (stereo unspecified) gave VDR inhibitor 8.9µM, EPAC2 ag inactive, EPAC1 ag inactive, EPAC2 antag inactive, USP1-UAF1 inh inactive and EPAC1 antagonist inactive.
CCC(=O)OCOc1ccc(/C=C2/CCC(CN(C)C)C2=O)cc1 (stereo unspecified) was read as VDR inhibitor 10µM, EPAC2 ag inactive, EPAC1 ag inactive, EPAC2 antag inactive, USP1-UAF1 inh inactive and EPAC1 antagonist inactive.
`CCn1c(=S)[nH]c2c(=O)n(C)c(=O)n(C)c21` gave VDR inhibitor 50.1µM, EPAC2 ag inactive, EPAC1 ag inactive, EPAC2 antag inactive, USP1-UAF1 inh inactive and EPAC1 antagonist inactive.
For Fc1ccc(Nc2ccnc(-c3ccc4c(c3)OCO4)n2)cc1 the results were VDR inhibitor 40µM.
Screening O=C(CSc1ccc(C(F)(F)F)cn1)Nc1ccccc1 returned VDR inhibitor inactive, EPAC2 ag inactive, EPAC1 ag inactive, EPAC2 antag inactive, USP1-UAF1 inh inactive and EPAC1 antagonist inactive.
For CCCC[C@@H]1CCCO[C@@](C(=O)NCCOC)(C(F)(F)F)C1 the results were VDR inhibitor inactive.
For O=C(CSc1nnc(-c2ccccc2)n1Cc1ccco1)Nc1ccc2c(c1)OCCO2 the results were VDR inhibitor inactive, EPAC2 ag inactive, EPAC1 ag inactive, EPAC2 antag inactive, USP1-UAF1 inh inactive and EPAC1 antagonist inactive.
O=S(=O)(Nc1ccc(O)c2ccccc12)c1ccc(F)cc1 was read as VDR inhibitor inconclusive, EPAC2 ag inactive, EPAC1 ag inactive, EPAC2 antag inactive, USP1-UAF1 inh inconclusive and EPAC1 antagonist inactive.
Screening COc1ccc(CNc2ccccc2C(=O)NCc2ccccc2)cc1COc1ccc(NC(C)=O)cc1 returned VDR inhibitor inactive.
Screening CN(C)S(=O)(=O)c1cccc(-n2sc3ccccc3c2=O)c1 returned VDR inhibitor 32µM, EPAC2 ag inactive, EPAC1 ag inactive, EPAC2 antag inactive, USP1-UAF1 inh inactive and EPAC1 antagonist inactive.
For CCc1nn(CCCC(=O)N2CCN(c3cc(Cl)ccc3C)CC2)c(=O)c2cc3occc3n12 the results were VDR inhibitor inactive and USP1-UAF1 inh inactive.
`O=C(NNc1ccc(Cl)cc1)c1c(F)cccc1Cl` gave VDR inhibitor inactive, EPAC2 ag inactive, EPAC1 ag inactive, EPAC2 antag inactive, USP1-UAF1 inh inactive and EPAC1 antagonist inactive.
`O=C(c1ccc(Cl)cc1)C(CN1CCCC1)c1ccccc1` (stereo unspecified) gave VDR inhibitor 25µM, EPAC2 ag inactive, EPAC1 ag inactive, EPAC2 antag inactive, USP1-UAF1 inh inactive and EPAC1 antagonist inconclusive.
For C=C1c2cccc(O)c2C(O)=C2C(=O)[C@]3(O)C(O)=C(C(N)=O)C(=O)C(N(C)C)C3C(O)C12 (stereo partly specified) the results were VDR inhibitor 35.5µM.
`COc1ccc(C2Nc3ccccc3C(=O)N2Cc2ccco2)cc1COc1c(C)cccc1C` (stereo unspecified) gave VDR inhibitor 14µM.
Screening O=C1CC(=O)CC(c2ccccc2)C1 returned VDR inhibitor inconclusive, EPAC2 ag inactive, EPAC1 ag inactive, EPAC2 antag inactive, USP1-UAF1 inh inactive and EPAC1 antagonist inactive.
`CC(=O)N(C1CC(C)C(C#N)(C#N)C1(C#N)C#N)N(C)C` (stereo unspecified) gave VDR inhibitor 35µM, EPAC2 ag inactive, EPAC1 ag inactive, EPAC2 antag inactive, USP1-UAF1 inh inactive and EPAC1 antagonist inactive.

Compound activity as filed in PubChem BioAssay.
